Test systems include NCI-H23 lung; NCI-H226 lung; NCI-H322M lung; HOP-62 NSCLC; NCI-H460 lung; HOP-92 NSCLC; NCI-H522 lung; A549/ATCC NSCLC; 786-0 renal; COLO 205 colon; DU-145 prostate; K-562 leukemia; MALME-3M melanoma; MDA-MB-231 breast; RXF 393 renal; SF-268 CNS; SF-295 CNS; SF-539 CNS; UACC-257 melanoma; M14 melanoma.
What all share (test): NCI-60 one-dose screen, 48 h (100 = growth as untreated, 0 = no growth, -100 = all killed)
Common to all, as to details: 10 µM unless noted

Where “and” joins values, the source holds several entries; their conditions need not be identical. Equal values may be shown once. This is part of a sample that, as a whole, favours compounds with a hit. Of some 83,000 tested, about 20% had one in any assay.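 Testing used 96-well plates and a 48-hour single-concentration exposure. Example: -40 means 40% of the starting cells died.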 Calls of active or inactive are those of the source. How the source made its calls: active means growth percent below 10; inactive means the rest.

As to `Nc1ccc(N=Nc2ccc(S(=O)(=O)O)cc2)cc1S(=O)(=O)O`, the growth with NCI-H23 lung was 95.6% (inactive) and 99.8% (inactive); in the experiment on NCI-H226 lung, 110% (inactive) and 99.8% (inactive); in the experiment with NCI-H322M lung it was 104% (inactive) and 110% (inactive); in the experiment with HOP-62 NSCLC it was 118% (inactive) and 101% (inactive); in the experiment on NCI-H460 lung, 103% (inactive) and 96.2% (inactive); with HOP-92 NSCLC it was 90.9% (inactive) and 72% (inactive). For the same molecule, the growth with NCI-H522 lung is 91% (inactive) and 96.3% (inactive); in the experiment with A549/ATCC NSCLC it was 95.1% (inactive) and 103% (inactive); in the experiment on 786-0 renal, 104% (inactive) and 106% (inactive); with COLO 205 colon, 125% (inactive) and 119% (inactive); in the experiment with DU-145 prostate, 112% (inactive) and 104% (inactive); with K-562 leukemia it was 105% (inactive). In addition, the growth in the experiment with MALME-3M melanoma was 117% (inactive) and 112% (inactive); in the experiment on MDA-MB-231 breast, 88.2% (inactive) and 104% (inactive); with RXF 393 renal, 99.9% (inactive) and 61.2% (inactive); in the experiment on SF-268 CNS it was 95.2% (inactive) and 103% (inactive); with SF-295 CNS, 121% (inactive) and 87.8% (inactive); with SF-539 CNS it was 102% (inactive) and 100% (inactive). In addition, the growth with UACC-257 melanoma was 150% (inactive); in the experiment with M14 melanoma it was 93.8% (inactive) and 117% (inactive).
For the molecule `CN1CCN(Cc2occc(=O)c2O)CCN(C)CCN(Cc2occc(=O)c2O)CC1`, the growth with NCI-H23 lung is 94.6% (inactive) and 49.4% (inactive); with NCI-H226 lung it was 94.7% (inactive) and 70.5% (inactive); in the experiment on NCI-H322M lung it was 105% (inactive) and 74.9% (inactive); in the experiment with HOP-62 NSCLC it was 97.1% (inactive) and 58.9% (inactive); in the experiment on NCI-H460 lung it was 105% (inactive) and 6.42% (active); in the experiment on HOP-92 NSCLC, 83.8% (inactive) and 68.4% (inactive). The growth was 104% (inactive) and 45.8% (inactive) with NCI-H522 lung; 93.2% (inactive) and 12.3% (inactive) in the experiment on A549/ATCC NSCLC; 93.3% (inactive) and 50% (inactive) with 786-0 renal; 102% (inactive) and 29.7% (inactive) with COLO 205 colon; 124% (inactive) and 61.6% (inactive) in the experiment with DU-145 prostate; 101% (inactive) and 16.6% (inactive) in the experiment with K-562 leukemia. The growth is 106% (inactive) and 72% (inactive) in the experiment with MALME-3M melanoma; 106% (inactive) and 62.3% (inactive) in the experiment on MDA-MB-231 breast; 96.6% (inactive) and 72.9% (inactive) with RXF 393 renal; 113% (inactive) and 63.7% (inactive) in the experiment with SF-268 CNS; 102% (inactive) and 76.2% (inactive) in the experiment on SF-295 CNS; 93.7% (inactive) and 48% (inactive) with SF-539 CNS. For the same molecule, the growth with UACC-257 melanoma was 61.6% (inactive); in the experiment with M14 melanoma, 105% (inactive) and 52.9% (inactive).
As for `CCC(O)c1ccccc1` (stereo not given), the growth in the experiment on NCI-H23 lung was 112% (inactive) and 113% (inactive); with NCI-H226 lung, 96.1% (inactive) and 109% (inactive); in the experiment on NCI-H322M lung it was 114% (inactive) and 105% (inactive); in the experiment on HOP-62 NSCLC, 87.2% (inactive) and 109% (inactive); in the experiment on NCI-H460 lung, 106% (inactive) and 104% (inactive); in the experiment with HOP-92 NSCLC it was 117% (inactive) and 91.6% (inactive). The growth is 101% (inactive) and 86.4% (inactive) in the experiment with NCI-H522 lung; 104% (inactive) and 99.4% (inactive) in the experiment on A549/ATCC NSCLC; 94.6% (inactive) and 106% (inactive) in the experiment on 786-0 renal; 128% (inactive) and 111% (inactive) with COLO 205 colon; 120% (inactive) and 118% (inactive) in the experiment on DU-145 prostate; 96.8% (inactive) and 104% (inactive) with K-562 leukemia. Also, the growth in the experiment with MALME-3M melanoma was 114% (inactive) and 111% (inactive); with MDA-MB-231 breast, 95.9% (inactive) and 112% (inactive); in the experiment on RXF 393 renal it was 8.94% (active) and 98.9% (inactive); with SF-268 CNS, 113% (inactive); in the experiment with SF-295 CNS it was 95% (inactive) and 115% (inactive); in the experiment on SF-539 CNS, 89.2% (inactive) and 105% (inactive). The growth is 135% (inactive) and 85.4% (inactive) in the experiment with UACC-257 melanoma; 100% (inactive) with M14 melanoma.
In the case of `O=C(O)C1(C(=O)O)CCC1.[NH2-].[NH2-].[Pt+2]`, the growth in the experiment with NCI-H23 lung is 104% (inactive) and 87.6% (inactive); in the experiment with NCI-H226 lung it was 99% (inactive) and 98.5% (inactive); with NCI-H322M lung, 99.9% (inactive) and 110% (inactive); in the experiment on HOP-62 NSCLC, 98.2% (inactive) and 105% (inactive); in the experiment with NCI-H460 lung, 116% (inactive) and 92.4% (inactive); with HOP-92 NSCLC, 70.1% (inactive). Further, the growth was 98.3% (inactive) and 76.1% (inactive) in the experiment with NCI-H522 lung; 99.3% (inactive) and 97.5% (inactive) with A549/ATCC NSCLC; 101% (inactive) and 98.7% (inactive) in the experiment with 786-0 renal; 106% (inactive) and 115% (inactive) in the experiment with COLO 205 colon; 127% (inactive) and 104% (inactive) in the experiment with DU-145 prostate; 65.9% (inactive) in the experiment on K-562 leukemia. In addition, the growth with MALME-3M melanoma is 86.4% (inactive) and 94.2% (inactive); in the experiment with MDA-MB-231 breast it was 94.4% (inactive) and 8.97% (active); with RXF 393 renal, 93.9% (inactive); with SF-268 CNS, 118% (inactive) and 96.4% (inactive); in the experiment on SF-295 CNS it was 103% (inactive) and 96.9% (inactive); in the experiment with SF-539 CNS it was 100% (inactive) and 89% (inactive). For the same molecule, the growth in the experiment with UACC-257 melanoma is 102% (inactive) and 95.7% (inactive); in the experiment on M14 melanoma, 99.2% (inactive) and 104% (inactive).

Values taken from PubChem BioAssay (NCI).
